In the library only some 19% were active in any assay of this set; here they are far more common.
TDP1 block – qHTS Assay for Inhibitors of Tyrosyl-DNA Phosphodiesterase (TDP1); Potency, µM (titrated, usually from 130 µM), inactives show top-dose activity change, negative = inhibition, usual class: inhibitors; recombinant TDP1, AlphaScreen DNA substrate cleavage; 350,000 tested, 0.28% active; further: potency means the concentration at half of the fitted maximal effect; on the % scale 0 is the no-effect control and ±100 the full control effect; nearly all actives have a fitted effect of over 40% in size
Target sequence (Q9NUW8 whole entry, looked up): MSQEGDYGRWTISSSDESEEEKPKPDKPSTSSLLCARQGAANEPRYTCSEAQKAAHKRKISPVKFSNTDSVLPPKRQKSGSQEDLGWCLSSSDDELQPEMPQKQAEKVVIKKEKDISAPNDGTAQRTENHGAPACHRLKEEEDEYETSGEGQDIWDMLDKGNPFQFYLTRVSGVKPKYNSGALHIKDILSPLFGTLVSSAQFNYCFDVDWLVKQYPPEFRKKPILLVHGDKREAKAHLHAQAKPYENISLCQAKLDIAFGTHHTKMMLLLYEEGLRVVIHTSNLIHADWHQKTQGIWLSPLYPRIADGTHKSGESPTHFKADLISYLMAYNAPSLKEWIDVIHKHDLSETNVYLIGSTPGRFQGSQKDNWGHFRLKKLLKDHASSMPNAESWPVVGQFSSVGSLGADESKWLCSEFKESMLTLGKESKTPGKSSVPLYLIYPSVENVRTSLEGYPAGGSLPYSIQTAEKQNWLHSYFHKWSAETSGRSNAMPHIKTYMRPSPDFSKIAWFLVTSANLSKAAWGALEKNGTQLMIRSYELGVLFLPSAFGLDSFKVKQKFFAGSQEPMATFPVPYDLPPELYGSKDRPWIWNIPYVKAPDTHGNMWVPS
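AlphaScreen read-out: signal falls as enzyme removes the 3' tyrosine-FITC from a 5'-biotinylated DNA oligo (15 nM, 5 min, RT). Enzyme was E. coli-made recombinant Tdp1 at 1 nM, exposed to compound for 15 min beforehand; beads 10 ug/ml, 10 min.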
DT40 TDP1 CPT – qHTS for Inhibitors of human tyrosyl-DNA phosphodiesterase 1 (TDP1): qHTS in cells in presence of CPT; chicken DT40 Tdp1-/-;hTDP1 cells + 20 nM CPT, ATP luminescence, 48 h; Potency, µM (series often up to 46.2 µM), inactives show top-dose activity change, negative = growth inhibition, hits mostly inhibitors; 420,000 tested, 12% active; AID 686979, 2013; further: potency means the concentration at half of the fitted maximal effect; on the % scale 0 is the no-effect control and ±100 the full control effect; nearly all actives have a fitted effect of over 55% in size
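Cell growth measured by CellTiter-Glo luminescence after a minimum 48 h, 37 C compound exposure with 20 nM CPT in Tdp1-knockout DT40 cells stably expressing hTDP1, seeded 400/well; qHTS titration format.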
HepG2 viability – qHTS for Inhibitors of TGF-b: Cytotox Counterscreen; 410,000 tested, 0.76% active; Potency, µM (top dose mostly 46.1 µM), for inactives: at the top dose activity change, negative = cytotoxicity, actives largely listed as cytotoxic; HepG2 CAGA-GFP viability, ATP luminescence, 18 h; further: potency means the concentration at half of the fitted maximal effect
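CellTiter-Glo luminescence gave cytotoxicity after 18 hours at 37 degrees C. The cells were HepG2 CAGA-GFP in 1% FBS DMEM, stimulated with 500 pg/mL TGF-beta after compound addition. %Activity was normalised to no-cell wells (complete cell-killing) and DMSO (no toxicity), and curves were fitted and classified.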
IL-1B inflam inh – qHTS for Inhibitors of Inflammasome Signaling: IL-1-beta AlphaLISA Primary Screen; THP-1 LPS/ATP IL-1B secretion, AlphaLISA, 16 h; active compounds read low; activity change, % at 57.5 µM; 360,000 tested, 4.7% active; in the data active means activity change below about -50%; inconclusive means mostly about -30% to -49%; further: on the % scale 0 is the no-effect control and ±100 the full control effect
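Secreted IL-1B measured by AlphaLISA bead assay after 16 h compound exposure of THP-1 cells; compounds (final up to 57.5 uM) added 1 h before LPS (250 ng/mL) and ATP (1.25 mM) stimulation; lower signal means less secretion.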
TGFb inhibitor – qHTS for Inhibitors of TGF-b | Potency, µM (titrated, usually from 46.1 µM), without a hit: top-dose activity, negative = inhibition, most hits filed as inhibitors | HepG2 CAGA-GFP TGF-b/SMAD3 reporter, GFP fluorescence, 18 h; TGF-beta stimulated, 500 pg/mL final | 410,000 tested, 1.2% active; further: potency means the concentration at half of the fitted maximal effect; on the % scale 0 is the no-effect control and ±100 the full control effect; nearly all actives have a fitted effect of over 65% in size
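HEPG2 CAGA-GFP, 1000 cells/well; 2 h settle, 37 C; cpd via pin tool; TGF-b 500 pg/mL final; 18 h, 37 C; GFP imaging ex488/em500-530; %Activity normalised to -TGF-b and +DMSO controls; CRC fit, curve class.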
TDP1 cell noCPT – qHTS for Inhibitors of human tyrosyl-DNA phosphodiesterase 1 (TDP1): qHTS in cells in absence of CPT; Potency, µM (titrated, usually from 46.2 µM), for inactives: at the top dose activity change, negative = growth inhibition, actives largely listed as inhibitors; AID 686978, 2013; DT40 Tdp1-/- hTDP1 cells, no CPT, ATP luminescence, 48 h; 420,000 tested, 15% active; further: potency means the concentration at half of the fitted maximal effect; on the % scale 0 is the no-effect control and ±100 the full control effect; nearly all actives have a fitted effect of over 55% in size
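Camptothecin absent (DMSO only). Human TDP1-complemented DT40 knockout cells, 400 cells/well, 37 °C for minimum 48 hr; ATP measured via CellTiter-Glo, 30 min dark incubation, luminescence.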
* marks the source's active call; other numbers are inactive results; i = inactive; u = inconclusive; x = not tested or not shown; ! = repeats disagree; [ ] = another dose, or the depositor's remark. Unless noted, the call rests on the fitted dose curve; in most records, active means well fitted curve in the direction sought with a large enough effect; inconclusive means small, poorly fitted or top-dose-only effect, or another doubt; inactive means no such curve, though single readings can be large; an effect the other way counts as inactive or inconclusive.

SMILES	TDP1 block	DT40 TDP1 CPT	HepG2 viability	IL-1B inflam inh	TGFb inhibitor	TDP1 cell noCPT
CC(=O)N1CC(C)Oc2ccc(S(=O)(=O)Nc3ccc(Cl)cn3)cc21 (centres undefined)	1.3%	-21.7%	-0.2%	24.7	7.7%	1.6%
Cc1ccc(/C=C/c2onc(C)c2S(=O)(=O)N2CCC(C(=O)N3CC(C)Oc4ccccc43)CC2)cc1 (centres undefined)	4.1%	18.4µM*	-5.4%	x	-17.7%	11.6µM*
C#CCn1c(=NC(=O)c2ccc(Cl)s2)sc2cccc(OC)c21	1.1%	u	-10.0%	34.9	-2.7%	u
O=C(c1ccc2c(c1)OCO2)N(c1ccc(Br)cc1)C1C=CS(=O)(=O)C1 (centres undefined)	6.7%	3.0%	-21.0%	9.7	-8.1%	-3.9%
Cc1ccc2c(C)c(C(=O)N3CCC(C(N)=O)(N4CCCCC4)CC3)oc2c1C	x	u	-29.2%	-8.8	u	20.6µM*
Cc1cccc(/C=C2\Sc3ccc(C(=O)N4CCC(C)CC4)cc3N(C)C2=O)c1	6.4%	u	-24.3%	-54.1*	u	u
S=C1NCN(Cc2cccnc2)CN1Cc1ccccc1	x	-25.2%	-26.7%	28.7	-5.6%	u
Cc1ccc(S(=O)(=O)N2CCOC2CNC(=O)C(=O)NCCc2c[nH]c3ccccc23)cc1 (centres undefined)	5.5%	u	-35.3%	11.0	u	u
CSc1nncc(=O)[nH]1	5.5%	u	-4.3%	22.0	-0.2%	23.1µM*
COc1ccc(C2CC(=O)c3cnc(NC(=O)c4ccco4)nc3C2)cc1 (centres undefined)	5.4%	-6.9%	-10.5%	i	-6.6%	-20.1%
O=C(COc1ccc(Cl)cc1)NCCc1csc(-c2cccc(F)c2)n1	3.0%	u	-46.8%	x	u	u
CCC(C)[C@H](NC(=O)C1CC(=O)N(c2ccc(OC)cc2)C1)C(=O)N1CCCCC1 (some centres undefined)	2.5%	5.8%	-1.7%	3.8	0.9%	17.1%
COC(=O)c1cc(=O)n(Cc2ccc(F)cc2)c(=NCc2ccc(F)cc2)s1	4.9%	-3.2%	-3.0%	2.3	9.6%	1.2%
COc1ccc(-c2nc3cc(C)ccc3cc2CN(C(=O)c2ccc(C)s2)C2CC2)cc1OC	x	-11.9%[9.04 µM]	x	x	x	20.6µM*
Cc1ccc(C)c(N2CCN(C(=O)Cn3cnc4nc5c(cc4c3=O)CCCC5)CC2)c1	4.1%	u	-2.9%	x	-8.6%	u
Cc1cccnc1C(NC(=O)C1CCN(CCOc2ccc(Cl)cc2Cl)CC1)c1ccc(Cl)cc1 (centres undefined)	x	11.6µM*	-41.8%	u	u	7.31µM*
CCOc1cc(-c2nnc(NC(=O)C3=COCCO3)o2)cc(OCC)c1OCC	x	-27.1%	-8.6%	4.1	10.1%	-17.5%
CCCCCCC(=O)N1CCC(c2nc3c(nnn3Cc3ccccc3Cl)c(=O)[nH]2)CC1	11.4%	18.4µM*	-91.8%	-15.6	u	u
O=C(CSc1ccccc1)N/N=C/c1ccccc1O	2.7%	4.11µM*	-9.6%	144.0	-17.2%	2.59µM*
Cc1ccc(-n2nc3c(=O)n(CCCC(=O)NCc4cccc(F)c4)nc(C)c3c2C)cc1	4.1%	u	-20.6%	-2.5	-31.7%	14.6µM*
Cc1ccc(-n2ncc(C(=O)Nc3ccc4c(c3)OCCO4)c2C2CCN(C(=O)OC(C)(C)C)CC2)cc1	1.1%	20.6µM*	-27.2%	x	-19.9%	20.6µM*
Cc1ccccc1NC(=O)N1CCNC(=O)C1CC(=O)Nc1cc(Cl)ccc1Cl (centres undefined)	2.5%	-8.7%	0.0%	i	5.2%	-0.5%
S=C1NCN(CCc2ccccc2)CN1Cc1ccccc1	-5.1%	u	-8.0%	-2.1	-19.3%	u
CC(C(=O)NC1CCCc2ccccc21)N1C(=O)C2CCCCC2C1=O (centres undefined)	0.8%	3.0%	-0.8%	9.7	6.8%	14.2%
O=[N+]([O-])c1ccc(NN=C2CC3CCC2C3)c([N+](=O)[O-])c1 (centres undefined)	x	18.4µM*	-0.2%	32.7	-12.1%	16.4µM*
SMILES	TDP1 block	DT40 TDP1 CPT	HepG2 viability	IL-1B inflam inh	TGFb inhibitor	TDP1 cell noCPT
CN(Cc1ccccc1)C(=O)c1ccc(NC(=O)Cc2ccc(NC(=O)C3CCCN(C(=O)C4CCC4)C3)cc2)cc1 (centres undefined)	x	-3.8%	5.6%	39.6	-3.7%	u
O=C(Cc1ccc(NC(=O)C2CCCN(C(=O)C3CCCCC3)C2)cc1)Nc1cccc(C(=O)N2CCCC2)c1 (centres undefined)	x	29.1µM*	-1.4%	24.1	-6.5%	u
O=C(Cc1cccs1)NCCc1csc(-c2ccccc2)n1	x	-4.9%	-17.6%	9.6	-14.2%	u
O=c1[nH][nH]cc1C=Nc1ccccc1O	8.3%	u	-6.0%	10.1	-11.3%	u
N#CN1CCC(NS(=O)(=O)c2ccc(F)cc2)CC1	-0.3%	x	x	x	x	x
CCc1ccc(OCCSc2nc(-c3cccc(C)c3)nc3cc(=O)[nH]n23)cc1	2.6%	23.1µM*	-15.8%	x	-21.2%	u
Cn1c(=O)c2c(ncn2CC(COCc2ccc(Cl)cc2)OCc2ccc(Cl)cc2)n(C)c1=O (centres undefined)	2.9%	23.1µM*	-7.0%	-14.5	0.0%	14.6µM*
COc1cccc(NC(=O)CN(C)C(=O)CNC(=O)c2ccc3ccccc3c2)c1	x	-1.1%	6.4%	-99.8*	u	5.2%
CCn1cc(/C=C/C(=O)Nc2ccc(C)cc2Br)cn1	4.5%	15.8%	-9.4%	-28.8	4.5%	u

Assay outcomes from PubChem.
